According to the supplement of paper PMC6897291:
“And” between values parts separate entries of the source, which are not always exact repeats. Equal entries are not always repeated. Structures can show the parent of a compound that is named as a salt.

Legend:
U-2932 [1] = experiment: growth inhibition by drug alone (1 - RLU/untreated control) (fraction); higher = stronger inhibition; conditions: 177Lu-lilotomab satetraxetan 0 ug/ml
Procedure, shortened: (§1)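 Plates pre-printed with the Selleck Cambridge Cancer Compound library at 10/100 nM (RIVA) or 10/1,000 nM (U-2932) received 3,000 cells/well. These cells had been washed after 18 h untreated or with a radiolabelled anti-CD37 antibody conjugate (~600 MBq/mg; 0.5 µg/ml RIVA, 1 µg/ml U-2932). Growth inhibition was obtained from RealTime-Glo luminescence in relation to untreated no-drug wells. Each daily read from day 3, taken after 1 h at 37°C, was converted as 1 − RLU/mean of 48 such wells per plate.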

RIVA [2] = experiment: as above; conditions: 177Lu-lilotomab satetraxetan 0 ug/ml
Procedure, shortened: as §1

U-2932 [3] = experiment: growth inhibition by drug plus 177Lu-lilotomab satetraxetan (1 - RLU/untreated control) (fraction); higher = stronger inhibition; conditions: 177Lu-lilotomab satetraxetan 1 ug/ml
Procedure, shortened: as §1

RIVA [4] = experiment: as above; conditions: 177Lu-lilotomab satetraxetan 0.5 ug/ml
Procedure, shortened: as §1

| SMILES | growth inhibition by drug alone (U-2932 [1]; 10 nM, time (day): 3) | growth inhibition by drug alone (U-2932 [1]; 10 nM, time (day): 4) | growth inhibition by drug alone (U-2932 [1]; 10 nM, time (day): 5) | growth inhibition by drug alone (U-2932 [1]; 10 nM, time (day): 6) | growth inhibition by drug alone (U-2932 [1]; 1000 nM, time (day): 3) | growth inhibition by drug alone (U-2932 [1]; 1000 nM, time (day): 4) | growth inhibition by drug alone (U-2932 [1]; 1000 nM, time (day): 5) | growth inhibition by drug alone (U-2932 [1]; 1000 nM, time (day): 6) | growth inhibition by drug alone (RIVA [2]; 10 nM, time (day): 3) | growth inhibition by drug alone (RIVA [2]; 10 nM, time (day): 4) | growth inhibition by drug alone (RIVA [2]; 10 nM, time (day): 5) | growth inhibition by drug alone (RIVA [2]; 10 nM, time (day): 6) | growth inhibition by drug alone (RIVA [2]; 100 nM, time (day): 3) | growth inhibition by drug alone (RIVA [2]; 100 nM, time (day): 4) | growth inhibition by drug alone (RIVA [2]; 100 nM, time (day): 5) | growth inhibition by drug alone (RIVA [2]; 100 nM, time (day): 6) | growth inhibition by drug plus 177Lu-lilotomab satetraxetan (U-2932 [3]; 10 nM, time (day): 3) | growth inhibition by drug plus 177Lu-lilotomab satetraxetan (U-2932 [3]; 10 nM, time (day): 4) | growth inhibition by drug plus 177Lu-lilotomab satetraxetan (U-2932 [3]; 10 nM, time (day): 5) | growth inhibition by drug plus 177Lu-lilotomab satetraxetan (U-2932 [3]; 10 nM, time (day): 6) | growth inhibition by drug plus 177Lu-lilotomab satetraxetan (U-2932 [3]; 1000 nM, time (day): 3) | growth inhibition by drug plus 177Lu-lilotomab satetraxetan (U-2932 [3]; 1000 nM, time (day): 4) | growth inhibition by drug plus 177Lu-lilotomab satetraxetan (U-2932 [3]; 1000 nM, time (day): 5) | growth inhibition by drug plus 177Lu-lilotomab satetraxetan (U-2932 [3]; 1000 nM, time (day): 6) | growth inhibition by drug plus 177Lu-lilotomab satetraxetan (RIVA [4]; 10 nM, time (day): 3) | growth inhibition by drug plus 177Lu-lilotomab satetraxetan (RIVA [4]; 10 nM, time (day): 4) | growth inhibition by drug plus 177Lu-lilotomab satetraxetan (RIVA [4]; 10 nM, time (day): 5) | growth inhibition by drug plus 177Lu-lilotomab satetraxetan (RIVA [4]; 10 nM, time (day): 6) | growth inhibition by drug plus 177Lu-lilotomab satetraxetan (RIVA [4]; 100 nM, time (day): 3) | growth inhibition by drug plus 177Lu-lilotomab satetraxetan (RIVA [4]; 100 nM, time (day): 4) | growth inhibition by drug plus 177Lu-lilotomab satetraxetan (RIVA [4]; 100 nM, time (day): 5) | growth inhibition by drug plus 177Lu-lilotomab satetraxetan (RIVA [4]; 100 nM, time (day): 6) |
| --- | --- | --- | --- | --- | --- | --- | --- | --- | --- | --- | --- | --- | --- | --- | --- | --- | --- | --- | --- | --- | --- | --- | --- | --- | --- | --- | --- | --- | --- | --- | --- | --- |
| CN(C)C[C@@H]1CCn2cc(c3ccccc32)C2=C(C(=O)NC2=O)c2cn(c3ccccc23)CCO1 | 0.148 | 0.0748 | 0.0024 | -0.0699 | 0.292 | 0.306 | 0.226 | 0.249 | 0.0588 | 0.0867 | -0.0102 | -0.214 | 0.041 | 0.0997 | 0.0496 | -0.0383 | 0.0704 | 0.125 | 0.141 | 0.173 | 0.448 | 0.48 | 0.458 | 0.49 | – | – | – | – | – | – | – | – |
| C[C@@H]1CCN(C(=O)CC#N)C[C@@H]1N(C)c1ncnc2[nH]ccc12 | – | – | – | – | – | – | -0.0604 and -0.0478 | – | – | – | – | -0.145 and -0.158 | – | – | – | -0.23 and -0.152 | -0.0798 and -0.0527 | – | – | – | -0.1 and -0.107 | – | – | – | 0.396 and 0.421 | 0.461 and 0.516 | 0.484 and 0.536 | 0.5 and 0.538 | 0.367 and 0.379 | 0.424 and 0.434 | 0.412 and 0.435 | 0.396 and 0.419 |
| CC(C)c1onc(-c2c(Cl)cccc2Cl)c1COc1ccc(/C=C/c2cccc(C(=O)O)c2)c(Cl)c1 | – | – | – | – | – | – | – | – | 0.157 | 0.0681 | 0.0301 | -0.185 | 0.0922 | 0.0619 | 0.0293 | -0.0245 | 0.0329 | 0.0686 | 0.0726 | 0.0791 | -0.0283 | 0.0526 | 0.0247 | 0.0113 | 0.473 | 0.542 | 0.562 | 0.583 | 0.522 | 0.552 | 0.554 | 0.538 |
| CC[C@@]1(O)C(=O)OCc2c1cc1n(c2=O)Cc2cc3c(CN(C)C)c(O)ccc3nc2-1 [Topotecan HCl] | – | – | – | – | – | – | – | – | 0.45 | 0.629 | 0.715 | 0.801 | 0.689 | 0.808 | 0.85 | 0.882 | 0.403 | 0.516 | 0.604 | 0.67 | 0.97 | 0.978 | 0.983 | 0.985 | 0.802 | 0.878 | 0.913 | 0.944 | 0.814 | 0.883 | 0.91 | 0.931 |
| CC(c1cc2ccccc2s1)N(O)C(N)=O (configuration not stated) [Zileuton] | 0.0373 | 0.016 | -0.0853 | -0.151 | -0.0669 | -0.0105 | -0.0851 | -0.12 | -0.0289 | -0.0441 | -0.104 | -0.421 | -0.161 | -0.195 | -0.186 | -0.323 | -0.00999 | 0.00112 | 0.025 | 0.0355 | -0.0574 | 0.0263 | -0.0233 | 0.0666 | – | – | – | – | – | – | – | – |
| COc1ccc(-c2oc3cc(OC)ccc3c2C(=O)c2ccc(C#N)cc2)cc1 | – | – | – | – | – | – | – | – | -0.046 | -0.0513 | -0.124 | -0.374 | -0.0825 | -0.0731 | -0.0858 | -0.201 | -0.0286 | -0.00458 | 0.0392 | 0.0337 | -0.0968 | 0.0212 | 0.0134 | 0.0408 | 0.441 | 0.559 | 0.571 | 0.572 | 0.391 | 0.503 | 0.507 | 0.483 |
| O=c1cc(-c2cccc3c2Sc2ccccc2S3)oc(N2CCOCC2)c1 | – | – | – | – | – | – | – | – | -0.212 | -0.223 | -0.243 | -0.318 | -0.0838 | -0.0652 | -0.119 | -0.19 | -0.0246 | -0.00365 | 0.0233 | 0.166 | -0.108 | -0.0389 | -0.0219 | 0.0537 | 0.36 | 0.504 | 0.522 | 0.526 | 0.335 | 0.399 | 0.405 | 0.382 |
| COc1cc2nccc(Oc3ccc(NC(=O)NC4CC4)c(Cl)c3)c2cc1C(N)=O [E7080 (Lenvatinib)] | – | – | – | – | – | – | – | – | -0.272 | -0.277 | -0.3 | -0.325 | -0.113 | -0.192 | -0.168 | -0.219 | -0.0798 | -0.0346 | 0.0178 | 0.0795 | -0.0775 | 0.00296 | 0.0372 | 0.201 | 0.331 | 0.478 | 0.485 | 0.496 | 0.364 | 0.44 | 0.454 | 0.461 |
| O=C(/C=C/c1cccnc1)NCCCCC1CCN(C(=O)c2ccccc2)CC1 | – | – | – | – | – | – | – | – | 0.983 | 0.983 | 0.982 | 0.979 | 0.981 | 0.982 | 0.982 | 0.98 | 0.909 | 0.859 | 0.812 | 0.758 | 0.984 | 0.985 | 0.986 | 0.988 | 0.991 | 0.991 | 0.99 | 0.99 | 0.99 | 0.99 | 0.991 | 0.991 |
| COc1cc2ncnc(-n3nc(-c4ccccn4)nc3N)c2cc1OC | – | – | – | – | – | – | – | – | -0.00526 | 0.0304 | -0.00529 | -0.18 | -0.0276 | -0.0495 | -0.074 | -0.143 | 0.0575 | 0.105 | 0.1 | 0.113 | -0.00115 | 0.0649 | 0.0622 | 0.0772 | 0.485 | 0.573 | 0.58 | 0.588 | 0.535 | 0.578 | 0.579 | 0.559 |
| Cc1ccc(NC(=O)c2ccc(CN3CCN(C)CC3)cc2)cc1Nc1nccc(-c2cccnc2)n1 [Imatinib (Gleevec)] | 0.114 | 0.0795 | 0.0573 | -0.108 | -0.0113 | -0.0535 | -0.0116 | -0.0612 | -0.0508 | -0.0897 | -0.292 | -0.626 | -0.513 | -0.311 | -0.289 | -0.464 | -0.0306 | 0.0247 | 0.124 | 0.134 | -0.0872 | -0.0527 | 0.073 | 0.171 | – | – | – | – | – | – | – | – |
| C[C@@H](O[C@H]1OCCN(Cc2n[nH]c(=O)[nH]2)[C@H]1c1ccc(F)cc1)c1cc(C(F)(F)F)cc(C(F)(F)F)c1 [Aprepitant (MK-0869)] | – | – | – | – | – | – | – | – | -0.223 | -0.258 | -0.291 | -0.358 | -0.233 | -0.342 | -0.277 | -0.366 | -0.142 | -0.123 | -0.143 | -0.121 | -0.075 | 0.0386 | 0.0779 | 0.19 | 0.306 | 0.465 | 0.481 | 0.488 | 0.319 | 0.43 | 0.441 | 0.419 |
